Source: PubChem BioAssay
PTK2B oligo ant = blocks oligomerization of human Pyk2 in cells | Q14289 | Q293 cells, Pyk2 FERM NanoBiT luminescence; hits give low values | z-score (the deposit names both 25 µM and 10 µM) | actives 0.83% (n = 99,000);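 active = Z-score of -3 or lower, scaled per plate to the spread of control and sample wells; inactive = z-score above -3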;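 also: negative z-score means lost luminescence so less FERM oligomerization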
Target sequence (Q14289 whole entry, looked up): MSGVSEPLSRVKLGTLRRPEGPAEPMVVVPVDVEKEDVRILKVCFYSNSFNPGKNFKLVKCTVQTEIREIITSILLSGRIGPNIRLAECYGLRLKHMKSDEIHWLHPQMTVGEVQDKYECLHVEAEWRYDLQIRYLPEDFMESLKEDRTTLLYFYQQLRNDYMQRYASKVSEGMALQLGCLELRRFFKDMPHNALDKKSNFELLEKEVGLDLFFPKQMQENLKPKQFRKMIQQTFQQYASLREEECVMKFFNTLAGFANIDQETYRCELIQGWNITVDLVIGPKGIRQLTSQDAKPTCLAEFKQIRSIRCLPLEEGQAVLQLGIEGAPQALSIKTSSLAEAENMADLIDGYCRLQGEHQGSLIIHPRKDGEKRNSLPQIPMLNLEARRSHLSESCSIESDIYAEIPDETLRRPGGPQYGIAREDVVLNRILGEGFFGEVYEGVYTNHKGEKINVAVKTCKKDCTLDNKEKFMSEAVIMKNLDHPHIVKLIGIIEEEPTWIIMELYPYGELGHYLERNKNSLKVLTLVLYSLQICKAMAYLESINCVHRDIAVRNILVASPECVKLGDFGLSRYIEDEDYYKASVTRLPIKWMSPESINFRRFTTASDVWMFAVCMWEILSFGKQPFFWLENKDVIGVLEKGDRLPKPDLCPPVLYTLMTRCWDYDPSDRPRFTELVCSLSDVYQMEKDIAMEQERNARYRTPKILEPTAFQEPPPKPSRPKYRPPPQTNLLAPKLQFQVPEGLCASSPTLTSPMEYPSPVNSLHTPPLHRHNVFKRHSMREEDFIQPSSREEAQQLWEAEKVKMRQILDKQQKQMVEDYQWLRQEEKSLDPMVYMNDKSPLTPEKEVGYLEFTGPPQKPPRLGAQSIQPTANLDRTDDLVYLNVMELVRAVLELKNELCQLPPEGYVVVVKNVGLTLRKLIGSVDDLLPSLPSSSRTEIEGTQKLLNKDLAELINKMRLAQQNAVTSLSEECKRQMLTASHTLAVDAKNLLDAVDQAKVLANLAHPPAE
Cav32 inh = blocks human Cav3.2 T-type calcium channel. B-score at 10 µM. Cav3.2-expressing cells, Fluo-4 calcium fluorescence FDSS; hits give low values. actives 4% (n = 100,000). O95180;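 active = single-dose well whose peak fluorescence ratio is a statistical outlier from its plate by either plate-standardised score or position-corrected B-score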
CYP2C19 inh = human CYP2C19 inhibition. P33261. CYP2C19 Supersomes, luciferin-H EGE luminescence, 30 min. inhibition, % at 5 µM. actives 21% (n = 96,000). AID 778;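 active = CYP2C19 inhibition above a set limit at 5 µM in the primary screen, cut at about 50% in these data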;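 also: plate controls were negative control wells for no effect and 2.5 mM tranylcypromine positive control for full effect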
CYP2C9 inhib = human CYP2C9 inhibition; actives 20% (n = 96,000); P11712; inhibition, % at 5 µM; CYP2C9 Supersomes, luciferin-H conversion, luminescence; AID 777;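 active = blocking of liver enzyme CYP2C9 beyond about 50% at 5 µM, limit read from the data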
CYP2C19 activ = increases human CYP2C19 enzyme activity. P33261. recombinant CYP2C19, luciferin-H EGE luminescence; hits give high values; 0 = fully inhibited enzyme, 1 = untreated enzyme. activation factor at 5 µM. 96,000 tested, under 10 active. AID 1025;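 active = activation factor of at least 2 at 5 µM in the primary screen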;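 also: 0 = wells with 2.5 mM tranylcypromine and 1 = vehicle-only wells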
CYP2C9 activ = activators of human CYP2C9 | P11712 | recombinant CYP2C9, luciferin-H conversion, luminescence; hits give high values; factor 1 = untreated enzyme, 0 = blocked | activation factor at 5 µM | actives 1.4% (n = 96,000);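 active = activation factor of 2 or more for CYP2C9 at a 5 µM dose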;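 also: 0 = sulfaphenazole-blocked wells and 1 = vehicle-only wells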
Numbers without * were called inactive; nt = not tested or not shown. Only some compounds are listed: those with a hit (about 27% of all), similar ones and a draw of the others.

SMILES	PTK2B oligo ant	Cav32 inh	CYP2C19 inh	CYP2C9 inhib	CYP2C19 activ	CYP2C9 activ
Cc1ccc(CNC(=O)Cc2csc(Nc3nc(=S)[nH]c4ccccc34)n2)cc1	nt	nt	65*	82*	0.4	0.2
COc1cccc(N(C(=O)c2ccco2)C(C(=O)NC2CCCC2)c2ccc(N(C)C)cc2)c1 (stereo not drawn)	-1.1	-1.5	38	39	0.6	0.6
COc1ccccc1NC(C)=O	0.16	0.54	8	7	0.9	0.9
O=C(NNC(=O)c1cc(-c2ccc(Cl)cc2Cl)nc2ccccc12)Nc1ccccc1	-3.5*	-1	-8	17	1.1	0.8
COC(=O)C1C(=O)c2c([nH]c(C(=O)OCCOC(C)C)c2C)CC1C (stereo not drawn)	nt	0.64	18	59*	0.8	0.4
Cc1ccc(C(=O)Nc2nc3ccccc3s2)s1	-1.4	nt	38	61*	0.6	0.4
CCN=C1SC(CC(=O)NCCc2ccc(OC)cc2)C(=O)N1CC (stereo not drawn)	0.63	0.54	48	51*	0.5	0.5
CCCCN(C)CCNC(=O)c1c[nH]c2ccc(S(=O)(=O)N(CC)CC)cc2c1=O	0.22	nt	5	32	0.9	0.7
O=C1Nc2ccc(Cl)cc2[C@@](C#CC2CC2)(C(F)(F)F)O1	nt	-5.2*	nt	nt	nt	nt
C=CCn1c(Cc2cccs2)nnc1SCC(=O)NCc1ccco1	0.38	-0.85	32	65*	0.7	0.3
COc1ccccc1C(=O)Nc1ccc2c(c1)nc1n2CCSC1	0.33	0.14	18	-97	0.8	2*
O=C(OCC(=O)N1CCN(C(=O)c2ccco2)CC1)c1ccccc1OCc1ccccc1	1.7	0.33	64*	87*	0.4	0.1
CCCn1c(SCC(=O)NCCc2ccccc2)nnc1-c1ccccn1	0.18	0.9	56*	56*	0.4	0.4
O=C(NCCOc1cccc(Oc2ccccc2)c1)c1cc(-n2cnnc2)ccc1Cl	-0.9	-1.8	69*	56*	0.3	0.4
CC(=O)Oc1ccc2ccccc2c1C(NC(=O)Cc1ccccc1)c1ccccc1 (stereo not drawn)	-4*	-3.7	61*	67*	0.4	0.3
C=CCSc1ncc(C#N)c(N)n1	0.49	-0.073	nt	nt	nt	nt
COc1ccc(S(=O)(=O)N2CCc3ccccc32)cc1C(=O)OCc1nnc(-c2ccccc2)o1	0.44	-3.1	88*	99*	0.1	0
O=C(Nc1ccc(N2CCN(Cc3ccccc3)CC2)cc1)c1ncn[nH]1	-0.21	2.1	-1	-7	1	1.1
CCc1ccc(S(=O)(=O)NCc2cn3c(C)csc3n2)s1	nt	0.29	78*	-20	0.2	1.2
CC(C)(C)c1ccc(-c2nc3c(C#N)c(-c4ccc5c(c4)OCO5)ccn3n2)cc1	-0.31	-1.9	-3	24	1	0.8
Cc1cc(C)cc(N(CC(=O)NCc2ccco2)C(=O)c2snc(C(N)=O)c2N)c1	-0.01	0.047	nt	nt	nt	nt
O=C(NC1CCCCC1)N(CCO)Cc1cc2cc3c(cc2[nH]c1=O)OCCO3	-0.47	-0.25	3	53*	1	0.5
CCC(=O)Nc1sc2c(c1C#N)CC(C)(CC)OC2 (stereo not drawn)	0.1	-0.55	51*	8	0.5	0.9
CCOc1cc(S(=O)(=O)NCCc2ccc(OC)c(OC)c2)c(OCC)cc1-n1cnnn1	0.65	0.022	13	76*	0.9	0.2
COc1ccc(Cn2c(CCC(=O)Nc3ccccc3)nc3cccnc32)cc1	-1.5	1.9	21	-3	0.8	1
SMILES	PTK2B oligo ant	Cav32 inh	CYP2C19 inh	CYP2C9 inhib	CYP2C19 activ	CYP2C9 activ
COc1ccccc1C(=O)Nc1nc(-c2cccs2)c(NC(C)=O)s1	-0.66	0.11	-2	4	1	1
CN(Cc1nc(-c2cccnc2)no1)S(=O)(=O)c1ccc(Br)cc1	-0.11	0.14	29	38	0.7	0.6
CCC(=O)N1CCc2cc(S(=O)(=O)CCC(=O)NCCc3ccc(OC)c(OC)c3)ccc21	0.7	-0.0037	28	55*	0.7	0.4
CCC(=O)N1CCN(c2ccc(NC(=O)c3cccs3)cc2)CC1	-0.26	0.2	-12	4	1.1	1
CN(Cc1ccccc1)C(=O)CCNS(=O)(=O)c1ccc2c(c1)oc(=O)n2C	1.7	0.16	49	17	0.5	0.8
O=C1C2C(C(=O)N1CCc1ccccc1)C1C=CC2C12CC2 (stereo not drawn)	0.55	0.44	92*	29	0.1	0.7
CCOc1ccccc1NC(=O)CSc1ccccc1	-0.52	-1.3	51*	-257	0.5	3.6*
Cc1cc(-c2ccccc2)nc(N(C)NC(=O)c2c(F)cccc2F)c1S(C)(=O)=O	0.09	-1.7	51*	69*	0.5	0.3
Cc1ccc(-c2cc(C(F)F)nc(NCC3CCCO3)n2)cc1 (stereo not drawn)	-0.94	-3.3	nt	nt	nt	nt
Cc1cc(C(F)F)n2ncc(C(=O)NCCc3ccc(Cl)cc3)c2n1	0.45	-1.2	85*	39	0.2	0.6
CCC(c1nnnn1Cc1cccs1)N1CCN(c2nc3ccccc3s2)CC1 (stereo not drawn)	-2.7	-3.3	41	42	0.6	0.6
CCOC(=O)N1CCN(Cc2nc3c(c(=O)n(C)c(=O)n3C)n2Cc2cccc(C)c2)CC1	0.76	0.37	86*	67*	0.1	0.3
O=C(CSc1ccc(-c2ccccc2)nn1)NCc1ccco1	-0.02	0.18	nt	nt	nt	nt
COc1cc(C(=O)OCC(=O)c2cc(C)n(C)c2C)cc(OC)c1OC	0.14	1.7	58*	-148	0.4	2.5*
COc1cc2c(cc1OC)C(C)N(C(=O)C1COc3ccccc3O1)CC2 (stereo not drawn)	0.48	nt	80*	57*	0.2	0.4
CN1CCN(S(=O)(=O)c2ccc3c4c(cccc24)C(=O)N3)CC1	nt	-0.57	55*	-88	0.4	1.9
Cc1ccc(C(=O)Oc2ccccc2N2C(=O)C3CCCCC3C2=O)cc1 (stereo not drawn)	0.56	nt	8	34	0.9	0.7
NS(=O)(=O)c1cccnc1Nc1c(Cl)cccc1Cl	0.01	0.18	60*	46	0.4	0.5
CCOC(=O)c1c(C)n(OC)c2ccc3c(no[n+]3[O-])c12	0.93	-0.053	46	43	0.5	0.6
CCN(CC)S(=O)(=O)c1cccc(-c2nnc(SCCOc3ccccc3C)o2)c1	-0.58	-4.7*	90*	-65	0.1	1.6
Cc1nc2ncnn2c(C)c1Cc1c(Cl)cccc1Cl	0.4	-0.41	62*	30	0.4	0.7
Brc1ccc2[nH]c3c(N4CCc5ccccc5C4)ncnc3c2c1	nt	0.59	6	92*	0.9	0.1
O=S(=O)(NCCc1ccccc1F)c1cccc(S(=O)(=O)N2CCOCC2)c1	0.04	0.27	88*	62*	0.1	0.4
c1ccc2cc(CN3CCOCC3)ccc2c1	0.22	1.3	36	-16	0.6	1.2
